The source of these data is ChEMBL document CHEMBL1961873, “Compounds: GSK PKIS; Assays: Nanosyn kinase panel” (2012).

Experiment [1] deals with T1, Aurora kinase A (Homo sapiens) (UniProt O14965).
T1 sequence (whole entry): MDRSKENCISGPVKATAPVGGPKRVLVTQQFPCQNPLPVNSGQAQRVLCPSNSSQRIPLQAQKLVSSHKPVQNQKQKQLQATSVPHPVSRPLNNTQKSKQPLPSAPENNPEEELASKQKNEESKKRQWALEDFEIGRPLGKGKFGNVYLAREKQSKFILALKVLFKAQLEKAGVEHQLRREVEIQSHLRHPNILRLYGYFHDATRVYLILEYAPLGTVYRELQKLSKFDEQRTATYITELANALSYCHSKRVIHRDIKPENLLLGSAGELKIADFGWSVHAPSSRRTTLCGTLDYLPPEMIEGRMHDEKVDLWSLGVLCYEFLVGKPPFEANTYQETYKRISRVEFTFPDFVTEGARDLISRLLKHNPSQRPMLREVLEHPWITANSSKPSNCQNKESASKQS
Particulars: at 1 µM.

The target of experiment [2] is Aurora kinase B (Homo sapiens) (UniProt Q96GD4). The settings on record: at 0.1 µM.
Experiment [3] has the same target. Particulars: at 1 µM.
For experiment [4], the target named is T2, Aurora kinase C (Homo sapiens) (UniProt Q9UQB9).
T2 sequence (whole entry): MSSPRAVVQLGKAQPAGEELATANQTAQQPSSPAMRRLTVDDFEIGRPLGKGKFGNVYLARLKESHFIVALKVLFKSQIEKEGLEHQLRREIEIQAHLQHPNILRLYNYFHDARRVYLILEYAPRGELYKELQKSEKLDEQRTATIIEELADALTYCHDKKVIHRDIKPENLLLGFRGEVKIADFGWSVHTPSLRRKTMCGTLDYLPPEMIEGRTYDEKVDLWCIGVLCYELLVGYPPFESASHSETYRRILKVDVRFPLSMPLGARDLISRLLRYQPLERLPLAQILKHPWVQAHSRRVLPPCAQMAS
The settings on record: at 0.1 µM.

In experiment [5] the target is T2, Aurora kinase C (Homo sapiens). The settings on record: at 1 µM.
The target of experiment [6] is Serine/threonine-protein kinase 10 (Homo sapiens) (UniProt O94804). Particulars: at 0.1 µM.
The target is the same in experiment [7]. Particulars: at 1 µM.
Experiment [8] deals with T3, Mitogen-activated protein kinase kinase kinase kinase 2 (Homo sapiens) (UniProt Q12851).
T3 sequence (whole entry): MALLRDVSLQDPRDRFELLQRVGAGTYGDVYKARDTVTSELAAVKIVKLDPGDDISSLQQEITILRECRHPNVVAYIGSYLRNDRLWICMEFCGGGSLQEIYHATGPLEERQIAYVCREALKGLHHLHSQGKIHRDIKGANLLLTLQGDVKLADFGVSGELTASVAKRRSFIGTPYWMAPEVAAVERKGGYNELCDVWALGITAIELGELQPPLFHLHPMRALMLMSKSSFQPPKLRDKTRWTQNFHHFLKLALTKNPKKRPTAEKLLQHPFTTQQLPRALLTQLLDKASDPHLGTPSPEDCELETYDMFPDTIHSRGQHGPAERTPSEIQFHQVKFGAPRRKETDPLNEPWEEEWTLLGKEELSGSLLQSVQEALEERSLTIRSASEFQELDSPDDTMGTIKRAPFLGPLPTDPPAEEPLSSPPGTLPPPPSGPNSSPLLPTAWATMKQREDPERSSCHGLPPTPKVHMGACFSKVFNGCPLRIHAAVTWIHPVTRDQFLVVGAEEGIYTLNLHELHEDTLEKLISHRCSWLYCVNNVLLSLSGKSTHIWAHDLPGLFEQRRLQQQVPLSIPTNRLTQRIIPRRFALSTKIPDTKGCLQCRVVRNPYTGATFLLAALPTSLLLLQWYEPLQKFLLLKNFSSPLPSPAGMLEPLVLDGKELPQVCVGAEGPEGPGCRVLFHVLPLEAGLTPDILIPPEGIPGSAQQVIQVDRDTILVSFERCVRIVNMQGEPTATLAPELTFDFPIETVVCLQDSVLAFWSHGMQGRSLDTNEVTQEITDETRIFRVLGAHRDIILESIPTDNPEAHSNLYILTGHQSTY
The settings on record: at 0.1 µM.

In experiment [9] the target is T3, Mitogen-activated protein kinase kinase kinase kinase 2 (Homo sapiens). Particulars: at 1 µM.
For experiment [10], the target named is Mitogen-activated protein kinase kinase kinase kinase 4 (Homo sapiens) (UniProt O95819). The settings on record: at 0.1 µM.
Experiment [11] has the same target. Particulars: at 1 µM.
The target in experiment [12] is Dual specificity mitogen-activated protein kinase kinase 1 (Homo sapiens) (UniProt Q02750). Particulars: at 0.1 µM.
The target is the same in experiment [13]. The settings on record: at 1 µM.
Experiment [14] has as its target Misshapen-like kinase 1 (Homo sapiens) (UniProt Q8N4C8). Particulars: at 0.1 µM.
Experiment [15] shares this target. The settings on record: at 1 µM.
Experiment [16] addresses T4, Serine/threonine-protein kinase 4 (Homo sapiens) (UniProt Q13043).
T4 sequence (whole entry): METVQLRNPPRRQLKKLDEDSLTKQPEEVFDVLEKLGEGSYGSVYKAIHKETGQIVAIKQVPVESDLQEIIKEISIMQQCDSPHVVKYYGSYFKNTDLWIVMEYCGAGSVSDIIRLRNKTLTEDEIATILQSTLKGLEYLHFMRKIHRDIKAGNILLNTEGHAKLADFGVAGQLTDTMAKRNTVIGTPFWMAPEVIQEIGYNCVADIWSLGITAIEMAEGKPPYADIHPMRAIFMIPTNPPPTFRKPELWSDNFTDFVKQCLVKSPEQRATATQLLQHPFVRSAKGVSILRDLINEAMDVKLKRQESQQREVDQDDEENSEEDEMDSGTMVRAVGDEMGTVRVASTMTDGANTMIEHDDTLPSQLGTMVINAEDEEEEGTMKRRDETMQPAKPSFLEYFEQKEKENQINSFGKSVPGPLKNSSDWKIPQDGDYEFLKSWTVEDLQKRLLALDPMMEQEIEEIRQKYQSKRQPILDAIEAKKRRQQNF
The settings on record: at 0.1 µM.

The target of experiment [17] is T4, Serine/threonine-protein kinase 4 (Homo sapiens). Particulars: at 1 µM.
In experiment [18] the target is T5, Serine/threonine-protein kinase 3 (Homo sapiens) (UniProt Q13188).
T5 sequence (whole entry): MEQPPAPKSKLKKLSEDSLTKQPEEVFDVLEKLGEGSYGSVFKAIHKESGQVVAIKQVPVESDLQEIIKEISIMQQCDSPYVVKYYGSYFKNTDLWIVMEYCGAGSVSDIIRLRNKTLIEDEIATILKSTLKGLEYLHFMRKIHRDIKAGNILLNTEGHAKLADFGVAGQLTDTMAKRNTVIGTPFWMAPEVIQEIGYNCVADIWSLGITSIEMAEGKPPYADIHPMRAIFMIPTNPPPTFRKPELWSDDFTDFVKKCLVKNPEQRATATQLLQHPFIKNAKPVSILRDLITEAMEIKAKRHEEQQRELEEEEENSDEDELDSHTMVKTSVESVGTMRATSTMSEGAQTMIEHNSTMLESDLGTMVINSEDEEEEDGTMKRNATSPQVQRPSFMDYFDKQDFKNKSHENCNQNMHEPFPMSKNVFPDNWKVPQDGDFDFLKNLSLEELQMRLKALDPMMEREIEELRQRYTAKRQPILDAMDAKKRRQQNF
The settings on record: at 0.1 µM.

Experiment [19] addresses T5, Serine/threonine-protein kinase 3 (Homo sapiens). Particulars: at 1 µM.
Experiment [20] addresses Serine/threonine-protein kinase 26 (Homo sapiens) (UniProt Q9P289). Particulars: at 0.1 µM.

Serine/threonine-protein kinase 26 (Homo sapiens), sequence (Q9P289 2-416 limits assumed): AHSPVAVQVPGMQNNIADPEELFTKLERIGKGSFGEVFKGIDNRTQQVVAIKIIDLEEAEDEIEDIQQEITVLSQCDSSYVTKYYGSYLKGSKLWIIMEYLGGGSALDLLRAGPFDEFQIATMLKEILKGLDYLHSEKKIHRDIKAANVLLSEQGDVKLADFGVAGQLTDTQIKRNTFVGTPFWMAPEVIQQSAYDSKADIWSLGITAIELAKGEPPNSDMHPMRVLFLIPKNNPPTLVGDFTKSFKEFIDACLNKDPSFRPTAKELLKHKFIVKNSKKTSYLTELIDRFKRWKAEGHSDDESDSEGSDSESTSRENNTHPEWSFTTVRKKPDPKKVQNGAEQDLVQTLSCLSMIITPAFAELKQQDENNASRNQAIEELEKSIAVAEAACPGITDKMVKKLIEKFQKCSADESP
Misshapen-like kinase 1 (Homo sapiens), sequence (Q8N4C8 whole entry, looked up): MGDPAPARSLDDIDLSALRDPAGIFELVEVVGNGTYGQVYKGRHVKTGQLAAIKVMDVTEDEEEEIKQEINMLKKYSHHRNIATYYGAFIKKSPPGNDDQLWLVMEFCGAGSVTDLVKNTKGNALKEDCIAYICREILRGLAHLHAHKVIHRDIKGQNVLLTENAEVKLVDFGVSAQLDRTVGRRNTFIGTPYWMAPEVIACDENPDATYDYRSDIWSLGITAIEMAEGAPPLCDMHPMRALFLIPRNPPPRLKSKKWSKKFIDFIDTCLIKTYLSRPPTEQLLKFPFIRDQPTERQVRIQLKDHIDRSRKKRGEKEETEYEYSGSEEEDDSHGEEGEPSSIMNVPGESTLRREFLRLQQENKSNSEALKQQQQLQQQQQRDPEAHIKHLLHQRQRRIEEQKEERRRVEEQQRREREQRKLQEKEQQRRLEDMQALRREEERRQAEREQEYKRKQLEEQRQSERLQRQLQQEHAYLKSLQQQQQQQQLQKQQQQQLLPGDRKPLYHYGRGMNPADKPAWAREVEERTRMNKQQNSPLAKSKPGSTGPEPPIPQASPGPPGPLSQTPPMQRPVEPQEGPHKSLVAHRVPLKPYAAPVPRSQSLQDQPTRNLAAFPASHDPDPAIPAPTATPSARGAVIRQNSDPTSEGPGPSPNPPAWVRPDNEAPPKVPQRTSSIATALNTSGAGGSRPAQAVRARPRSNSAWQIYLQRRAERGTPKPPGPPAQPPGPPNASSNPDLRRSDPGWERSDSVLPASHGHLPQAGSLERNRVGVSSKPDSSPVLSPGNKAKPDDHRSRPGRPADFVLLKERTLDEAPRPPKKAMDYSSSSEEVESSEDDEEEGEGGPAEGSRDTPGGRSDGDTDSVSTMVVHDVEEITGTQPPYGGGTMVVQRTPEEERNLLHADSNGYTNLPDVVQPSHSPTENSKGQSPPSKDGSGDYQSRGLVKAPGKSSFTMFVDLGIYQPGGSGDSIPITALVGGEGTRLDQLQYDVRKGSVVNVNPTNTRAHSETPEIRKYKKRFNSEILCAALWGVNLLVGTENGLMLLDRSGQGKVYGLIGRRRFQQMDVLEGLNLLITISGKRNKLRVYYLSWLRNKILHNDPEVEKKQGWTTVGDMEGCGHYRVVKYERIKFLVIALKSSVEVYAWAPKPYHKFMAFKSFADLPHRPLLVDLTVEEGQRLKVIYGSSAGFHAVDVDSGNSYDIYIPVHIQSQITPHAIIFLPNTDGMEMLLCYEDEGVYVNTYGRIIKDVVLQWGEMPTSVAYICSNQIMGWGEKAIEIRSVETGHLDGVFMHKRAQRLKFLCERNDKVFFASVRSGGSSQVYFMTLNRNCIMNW
Mitogen-activated protein kinase kinase kinase kinase 4 (Homo sapiens), sequence (O95819 2-1239 limits assumed): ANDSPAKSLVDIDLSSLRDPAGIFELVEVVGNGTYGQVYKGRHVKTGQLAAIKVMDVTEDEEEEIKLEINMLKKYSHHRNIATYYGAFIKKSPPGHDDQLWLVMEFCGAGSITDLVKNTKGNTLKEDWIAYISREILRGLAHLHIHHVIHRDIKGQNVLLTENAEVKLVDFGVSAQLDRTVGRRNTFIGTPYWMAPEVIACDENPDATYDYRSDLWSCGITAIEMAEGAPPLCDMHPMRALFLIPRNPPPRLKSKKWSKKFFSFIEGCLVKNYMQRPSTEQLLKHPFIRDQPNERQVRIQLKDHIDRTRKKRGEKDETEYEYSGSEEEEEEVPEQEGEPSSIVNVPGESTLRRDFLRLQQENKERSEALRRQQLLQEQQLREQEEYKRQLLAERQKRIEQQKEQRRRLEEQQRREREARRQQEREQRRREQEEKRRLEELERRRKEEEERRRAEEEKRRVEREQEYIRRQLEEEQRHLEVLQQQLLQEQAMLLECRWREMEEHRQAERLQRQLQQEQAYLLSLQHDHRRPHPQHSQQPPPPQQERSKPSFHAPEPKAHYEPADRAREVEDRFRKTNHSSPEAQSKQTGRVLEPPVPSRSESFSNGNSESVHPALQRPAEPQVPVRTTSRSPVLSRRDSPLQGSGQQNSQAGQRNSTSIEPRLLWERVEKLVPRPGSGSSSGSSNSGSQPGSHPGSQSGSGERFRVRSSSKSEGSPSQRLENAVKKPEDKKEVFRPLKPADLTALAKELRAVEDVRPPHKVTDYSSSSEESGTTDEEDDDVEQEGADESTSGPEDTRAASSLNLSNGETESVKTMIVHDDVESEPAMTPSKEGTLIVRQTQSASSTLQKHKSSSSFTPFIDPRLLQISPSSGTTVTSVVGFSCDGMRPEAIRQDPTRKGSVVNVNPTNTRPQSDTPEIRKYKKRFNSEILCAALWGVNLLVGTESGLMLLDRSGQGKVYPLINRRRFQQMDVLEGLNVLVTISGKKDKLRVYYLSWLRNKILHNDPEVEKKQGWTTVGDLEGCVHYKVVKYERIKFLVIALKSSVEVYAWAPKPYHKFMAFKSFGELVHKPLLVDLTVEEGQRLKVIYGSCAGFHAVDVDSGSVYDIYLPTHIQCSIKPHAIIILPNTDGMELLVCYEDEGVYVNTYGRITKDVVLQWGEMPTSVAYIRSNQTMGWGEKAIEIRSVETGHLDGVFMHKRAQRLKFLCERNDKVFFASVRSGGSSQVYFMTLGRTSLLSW
Aurora kinase B (Homo sapiens), sequence (Q96GD4 whole entry): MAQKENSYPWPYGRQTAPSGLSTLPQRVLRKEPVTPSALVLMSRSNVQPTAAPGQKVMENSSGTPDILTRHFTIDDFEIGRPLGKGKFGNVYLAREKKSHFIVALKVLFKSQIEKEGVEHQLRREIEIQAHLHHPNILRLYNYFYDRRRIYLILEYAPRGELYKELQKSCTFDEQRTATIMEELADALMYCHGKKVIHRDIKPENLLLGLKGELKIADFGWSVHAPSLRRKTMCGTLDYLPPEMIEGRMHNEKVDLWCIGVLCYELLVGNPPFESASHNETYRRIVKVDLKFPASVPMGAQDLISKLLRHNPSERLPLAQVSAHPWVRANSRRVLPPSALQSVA
Dual specificity mitogen-activated protein kinase kinase 1 (Homo sapiens), sequence (Q02750 whole entry): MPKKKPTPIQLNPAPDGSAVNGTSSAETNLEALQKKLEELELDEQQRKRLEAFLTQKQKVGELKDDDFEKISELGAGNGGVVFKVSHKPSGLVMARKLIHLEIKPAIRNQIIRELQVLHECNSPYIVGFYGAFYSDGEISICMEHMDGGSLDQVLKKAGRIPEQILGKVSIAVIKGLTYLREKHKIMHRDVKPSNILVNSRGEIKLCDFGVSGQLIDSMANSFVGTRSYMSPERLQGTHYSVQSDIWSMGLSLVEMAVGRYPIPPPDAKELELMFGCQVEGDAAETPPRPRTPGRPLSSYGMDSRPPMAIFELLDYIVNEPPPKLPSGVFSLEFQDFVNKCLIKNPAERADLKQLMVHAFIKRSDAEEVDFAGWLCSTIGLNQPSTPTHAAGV
Serine/threonine-protein kinase 10 (Homo sapiens), sequence (O94804 whole entry, looked up): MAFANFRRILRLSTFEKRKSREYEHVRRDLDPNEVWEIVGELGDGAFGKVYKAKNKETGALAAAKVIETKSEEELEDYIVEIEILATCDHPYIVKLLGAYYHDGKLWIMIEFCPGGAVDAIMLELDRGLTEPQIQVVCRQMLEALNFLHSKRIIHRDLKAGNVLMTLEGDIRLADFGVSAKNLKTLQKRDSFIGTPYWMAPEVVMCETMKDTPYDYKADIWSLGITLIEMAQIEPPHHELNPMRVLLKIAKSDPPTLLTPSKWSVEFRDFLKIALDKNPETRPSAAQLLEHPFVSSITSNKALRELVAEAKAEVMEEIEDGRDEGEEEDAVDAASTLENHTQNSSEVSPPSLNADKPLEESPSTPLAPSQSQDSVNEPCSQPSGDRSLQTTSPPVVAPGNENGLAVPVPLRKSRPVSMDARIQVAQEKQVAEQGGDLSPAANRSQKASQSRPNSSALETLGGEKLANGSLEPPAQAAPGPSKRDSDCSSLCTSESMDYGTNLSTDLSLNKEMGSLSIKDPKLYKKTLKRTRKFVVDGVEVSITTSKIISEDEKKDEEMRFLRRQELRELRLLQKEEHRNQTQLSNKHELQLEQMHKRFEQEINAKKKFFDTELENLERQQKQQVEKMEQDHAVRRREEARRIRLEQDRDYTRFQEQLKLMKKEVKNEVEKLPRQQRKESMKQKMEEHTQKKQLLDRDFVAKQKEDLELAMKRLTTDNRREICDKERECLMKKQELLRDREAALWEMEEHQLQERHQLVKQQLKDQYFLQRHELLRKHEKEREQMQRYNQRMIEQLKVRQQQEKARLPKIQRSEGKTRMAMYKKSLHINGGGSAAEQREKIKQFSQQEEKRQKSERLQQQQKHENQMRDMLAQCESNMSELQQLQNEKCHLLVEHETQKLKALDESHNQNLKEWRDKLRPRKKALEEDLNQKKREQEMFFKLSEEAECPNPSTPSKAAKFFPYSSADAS

In general, inhibition refers to the change of the read-out against control, counted positive when it falls. In the case of `O=C1NC(=O)C(c2cccc(Cl)c2)=C1Nc1ccc(O)c(Cl)c1`, the inhibition in [1] turned out to be 11.1%; in experiment [2] it was 1.17%; in [3] it was 6.09%; in experiment [4], 1.02%; in [5], 13.1%; in experiment [6], 6.26%. Besides, the inhibition came out at 46.3% in experiment [7]; 4% in [8]; 21.3% in experiment [9]; 1.83% in experiment [10]; 7.19% in [11]; 0.81% in experiment [12]. For the same compound, the inhibition in experiment [13] came out at 7.65%; in experiment [14], 2.81%; in [15], 7.79%; in [16], 33.6%; in [17], 75.2%; in [18], 24.3%. Moreover, the values for the inhibition in [19] and in [20] were 66.8% and 1.93%, respectively.

In the case of `COc1ccc(-c2nn3ncccc3c2-c2ccnc(Nc3ccc(Cl)c(C(F)(F)F)c3)n2)cc1`, the inhibition in [1] was 6.68%; in experiment [2] it was 4.71%; in experiment [3] it was 2.65%; in experiment [4], 0.61%; in [5], -3.91%; in [6], 4.44%. Further, the inhibition is 10.5% in experiment [7]; 0.35% in experiment [8]; 0.58% in experiment [9]; 3.81% in experiment [10]; 14.7% in experiment [11]; 2.33% in experiment [12]. Moreover, the inhibition turned out to be 1.56% in experiment [13]; 3.94% in [14]; 10.2% in [15]; 1.84% in experiment [16]; 5.36% in experiment [17]; 2.73% in experiment [18]. Also, the inhibition worked out at 6.97% in [19] and 0.59% in [20].

Consider `O=C(Nc1n[nH]c2nc(-c3ccco3)c(Br)cc12)C1CC1`, for which the inhibition in experiment [1] was 45.6%; in [2], 5.16%; in [3] it was 14.5%; in experiment [4] it was 2.71%; in [5] it was 29.4%; in experiment [6] it was 6.48%. Also, the inhibition in experiment [7] is 11.3%; in [8] it was -0.14%; in experiment [9], 2.51%; in experiment [10], 4.76%; in experiment [11] it was 8.55%; in experiment [12] it was 3.9%. For the same compound, the inhibition was determined as 3.63% in experiment [13]; 5.14% in experiment [14]; 8.29% in experiment [15]; 5.17% in [16]; 4% in experiment [17]; 6.08% in [18]. Also, the results for the inhibition in experiment [19] and in experiment [20] were 5.58% and -1.82%, respectively.

Take `NS(=O)(=O)c1ccc(N/N=C2\C(=O)Nc3ccc(C(=O)NCCc4c[nH]cn4)cc32)cc1`: the inhibition in experiment [1] was found to be 41.2%; in experiment [2] it was 6%; in experiment [3], 26.8%; in experiment [4], 3.9%; in [5], 31.5%; in experiment [6], 3.71%. The inhibition in experiment [7] was 8.99%; in [8], 1.62%; in experiment [9], 6.59%; in [10], 10.5%; in experiment [11] it was 40%; in [12], 6.81%. Also, the inhibition in experiment [13] came to 16.3%; in experiment [14], 11.2%; in [15], 32.6%; in experiment [16], 56.3%; in experiment [17], 86.7%; in experiment [18], 46.5%. For the same compound, the results for the inhibition in experiment [19] and in experiment [20] were 83.5% and -0.45%, respectively.

For the compound `O=C1Nc2ccc(C(=O)c3ccco3)cc2C1=Cc1cc(Cl)c(O)c(Cl)c1`, the inhibition in experiment [1] turned out to be 67.3%; in [2], 3.22%; in experiment [3], 13.3%; in experiment [4] it was 3.45%; in experiment [5], 36.7%; in experiment [6], 4.59%. In addition, the inhibition amounted to 15.1% in [7]; 1.22% in experiment [8]; 7.56% in [9]; 27.5% in experiment [10]; 75.8% in [11]; 2.93% in experiment [12]. Besides, the inhibition in experiment [13] came out at 9.42%; in [14] it was 18.1%; in [15], 61.8%; in [16], 21.7%; in experiment [17], 66.8%; in experiment [18] it was 20.4%. For the same compound, the inhibition in experiment [19] turned out to be 65.3%; in [20] it was 3.9%.

As to `COc1ccc(-c2coc3ncnc(N)c23)cc1`, the inhibition in [1] was found to be 7.06%; in [2], 3.4%; in experiment [3] it was 8.81%; in [4] it was 1.56%; in experiment [5], 15.3%; in experiment [6], 3.11%. Moreover, the inhibition in experiment [7] came to 8.06%; in experiment [8], 1.83%; in experiment [9], 6.08%; in experiment [10], 4.43%; in experiment [11] it was 10.2%; in [12], 5.34%. Besides, the inhibition in [13] turned out to be 5.29%; in experiment [14], 12.5%; in experiment [15], 8.75%; in [16] it was 7.11%; in experiment [17] it was 8.23%; in [18] it was 6.08%. Moreover, the values for the inhibition in [19] and in experiment [20] were 6.94% and -0.2%, respectively.

On to `CC(C)=Cc1cccc2c1/C(=N/Nc1ccc(S(N)(=O)=O)cc1)C(=O)N2`, for which the inhibition came out at 93.1% in [1]; 8.72% in experiment [2]; 45% in experiment [3]; 5.14% in experiment [4]; 65.6% in experiment [5]; 1.18% in [6]. Besides, the inhibition in experiment [7] worked out at 10.2%; in experiment [8], 1.89%; in [9], 6.11%; in [10], 3.27%; in experiment [11] it was 31.3%; in experiment [12], 0.02%. The inhibition amounted to 2.23% in experiment [13]; 3.63% in experiment [14]; 25.1% in [15]; 66.6% in experiment [16]; 84.5% in [17]; 52.6% in experiment [18]. Further, the inhibition in [19] is 82.4%; in experiment [20], 4.55%.
